Pf Dd2 inh: blocks in vitro growth of P. falciparum Dd2. P. falciparum Dd2 growth, SYBR Green, 72 h. Potency, µM (titrated, usually from 28.9 µM), for inactives: at the highest dose activity, negative = inhibition, most hits filed as inhibitors. 4.3% of 120,000 active. AID 1347417; active = well fitted inhibition curve with a large enough effect;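 note: plate controls were DMSO vehicle for no effect and reference drug for full effect; nearly all actives have a fitted effect of over 65% in size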
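Readout: SYBR Green fluorescence, 485 nm excitation, 535 nm emission, after ~16 h lysis at 37C. Before that, Dd2-infected red cells (2.5% hematocrit) grew 72 h with compound, 29 uM top final concentration.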
* marks the source's active call; other numbers are inactive results; i = inactive; [ ] = another dose, or the depositor's remark. The full list was thinned out, with hits kept by preference. Potency is the fitted concentration of half-maximal effect.

SMILES	Pf Dd2 inh
CCc1noc([C@@H]2CC(F)(F)CN2C(=O)c2ccco2)n1	i
CN1CCN(c2nc3c(c(=O)[nH]2)CCN(Cc2ccc4cc[nH]c4c2)CC3)CC1	i[5.79 µM]
c1cc2nc(C3CCCCN3)[nH]c2cn1 (stereo not given)	-15.4%[44.1 µM]
COCCC(=O)N1CCCN(S(=O)(=O)c2ccccc2)CCC(=O)NCC1	11.6%
C=CCNC(=O)c1cn2c(n1)CN(C(=O)OC)CC2	9.4%[44.1 µM]
CCN1c2cc(C(=O)NCc3ccccc3)ccc2C(=O)N2CCCCC21 (stereo not given)	-4.3%
CC(=O)NC[C@@H]1C=C(C)[C@H](Cc2nc3ccccc3[nH]2)C[C@H]1C(C)C	-23.8%[44.1 µM]
CCOC(=O)c1ccccc1NC(=O)CN1C(=O)CC(c2ccccc2)Sc2ccccc21 (stereo not given)	i
CCCNC(=O)N1CCC(O)(c2cnc(CN3CCC3)s2)CC1	i
Cc1ccc2c(CNCc3cccc(Cl)c3)c(C(=O)O)n(Cc3ccc(F)cc3Cl)c2c1	34.0%
O=C(O)c1ccc([S+](=O)([O-])N2CC(COc3ccccc3)C3(CN(c4ccccc4)C3)C2)cc1 (stereo not given)	-16.7%
Cc1c(CN2CCC(c3nnc(CN(C)C)n3C)CC2)cc(C#N)n1C	-5.6%
CCCN1CCC2(CCN(C(=O)Nc3ccccc3)CC2)Oc2ccccc21	i
Cn1cc(S(=O)(=O)c2ccccc2)c(=O)c2cc(F)c(N3CCCCCC3)cc21	8.91µM*
Cc1cccc(-c2nn3c(=O)cc(CN4CCN(S(=O)(=O)c5ccc(Cl)cc5)CC4)nc3s2)c1	8.91µM*
CCOC(=O)c1ccc(NC(=O)c2cnn(-c3ccc(C)cc3C)c2C2CCN(C(=O)OC(C)(C)C)CC2)cc1	12.6µM*
CC1(c2ccccc2)N(Cc2cccnc2)C(=O)OC12CCN(C(=O)Cc1ccccc1)CC2 (stereo not given)	i
Cc1noc(C)c1S(=O)(=O)N1CCC2(CC1)C(=O)NN=C2C1CC1	30.1%
O=C(O)C[C@@H]1CCN(C(=O)c2cccs2)C[C@@H]1CCN1CCN(c2ccccn2)CC1	6.9%
CCCCCC(=O)Nc1nc2c(s1)C[C@@H]1[C@](C)(CO)[C@H](O)CC[C@@]1(C)[C@@H]2CC(=O)N[C@@H](CO)CC(C)C	i
Cc1ccc(Cn2cnc3nc4c(cc3c2=O)CCCC4)cc1	-23.8%
O=C(CC[C@@H]1CNC(=O)[C@@H]2C[C@H](NCc3ccc(F)cc3)CN12)NCc1ccc(F)cc1	23.3%
CCCN(CC1CCOC1)S(=O)(=O)c1cccc(C)c1 (stereo not given)	-2.1%[5.79 µM]
O=C(NC1CC1)[C@@H]1C[C@H](Oc2ccccc2)CN1C(=O)c1ccc2ncccc2c1	-0.5%
Cc1ccccc1NC(=O)c1cnc2c(c1)N(C(=O)CCc1ccccc1)CCC2	i
SMILES	Pf Dd2 inh
COc1ccc(-c2nc3n(n2)C(c2cccc(C)c2)C(C(N)=O)=C(C)N3)cc1OC (stereo not given)	-9.5%
COc1ccc(CN2C=C(C(=O)OCc3noc(C)n3)C(C)=NS2(=O)=O)cc1	13.7%
O=C(c1ccc(=O)[nH]c1)N1C[C@@H](CO)[C@H](c2ccccn2)C1	10.5%
CN1CCCCCC(O)c2cc(C(=O)NC3CCCCC3)ccc21 (stereo not given)	i
Cc1ccc(Cn2c(C3CCN(C(=O)c4ccc(C)s4)CC3)n[nH]c2=O)cc1	11.2µM*
COc1ccc(C)cc1NC(=O)N1CC2CC(C1)[C@H]1CCCC(=O)N1C2 (stereo not given in full)	0.0%
O=C(Cn1nc(-c2cccs2)ccc1=O)NC1CCCc2c1[nH]c1ccccc21 (stereo not given)	1.1%
Cc1cccc(-c2ccc3c(c2)C(=O)N2CC[C@H](NC(=O)c4cnccn4)C[C@H]2C(=O)N3)c1C	-27.4%
O=C(C1CCc2nnc(-c3ccc(Cl)cc3Cl)n21)N1CCN(c2ncccn2)CC1 (stereo not given)	5.5%
O=C(O)CCC(=O)N1Cc2ccccc2CC2(CCCN(CCc3ccccc3)C2)C1 (stereo not given)	8.8%
Cc1noc(CN2CCc3nc(-c4ccc(F)cc4F)[nH]c3C2)n1	-6.9%
CN1c2cc(C(=O)Nc3ccc(C#N)cc3)ccc2C(=O)N2CCCCC21 (stereo not given)	i
CCN(Cc1ccccc1)Cc1c(O)ccc2c(=O)c(-c3ccccc3Cl)c(C(F)(F)F)oc12	8.91µM*
CC(C)C(=O)NCCc1noc(Cc2ccccc2)n1	88.3%
COC1CN(c2ccc(C)cc2)C12CCN(C(=O)C(C)C)CC2 (stereo not given)	i
CCN1CCC(N2C[C@@H](COC)[C@H](c3nc(C)no3)C2)CC1	22.0%
O=C(NCc1ccc(F)cc1)C1CCc2nnc(-c3ccc(Cl)nc3)n21 (stereo not given)	7.08µM*
Cn1cnc(S(=O)(=O)N2CCCC(Cc3noc(-c4ccccc4)n3)C2)c1 (stereo not given)	i
CN(Cc1nc2c(s1)CCCC2)C(=O)CN1C(=O)CSc2ccccc21	-5.8%

High-throughput results from PubChem BioAssay.
